In PubChem BioAssay AID1159580 (chemical genetic matrix, 2015):
Among all 5,500 compounds or so, about 2,000 (36%) were called active. Another 18% or so got no clear call; they are omitted. This is one part of the list. A number with no mark means an inactive call. Cut-off read from the data, not from the text of the source: active = normalized growth mostly below about 0.91 (no sharp cut-off); inconclusive = no clear call, values can overlap the other calls; inactive = mostly above about 0.92.

Test: chemical genetic growth profiling, strain panel (AID 1159580);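 note: tested at 20 µM; growth read once vehicle control cultures reached saturation at 30 °C; 1 = growth at the plate median or of vehicle wells; lower values mean less growth of the strain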
Settings: S. cerevisiae deletion strains, growth OD
[1] = locus YAR019C, strain CDC15, hits give low values
[2] = locus YBL105C, strain PKC1, hits give low values
[3] = locus YBR135W, strain CKS1, hits give low values
[4] = locus YBR136W, strain MEC1, hits give low values
[5] = locus YBR160W, strain CDC28, hits give low values
[6] = locus YDL017W, strain CDC7, hits give low values
[7] = locus YDL028C, strain MPS1, hits give low values
[8] = locus YDL101C, strain DUN1, hits give low values
[9] = locus YDL108W, strain KIN28, hits give low values
[10] = locus YDL132W, strain cdc53, hits give low values
[11] = locus YDL214C, strain PRR2, hits give low values
[12] = locus YDR052C, strain DBF4, hits give low values
[13] = locus YDR054C, strain cdc34, hits give low values
[14] = locus YDR226W, strain ADK1, hits give low values
[15] = locus YDR477W, strain SNF1, hits give low values
[16] = locus YER123W, strain YCK3, hits give low values
[17] = locus YER133W, strain GLC7, hits give low values
[18] = locus YFL009W, strain cdc4, hits give low values
[19] = locus YFL029C, strain CAK1, hits give low values
[20] = locus YFR003C, strain YPI1, hits give low values
[21] = locus YFR019W, strain FAB1, hits give low values
[22] = locus YFR028C, strain CDC14, hits give low values
[23] = locus YGR040W, strain KSS1, hits give low values
[24] = locus YGR052W, strain FMP48, hits give low values
[25] = locus YGR092W, strain DBF2, hits give low values
[26] = locus YHR030C, strain SLT2, hits give low values
[27] = locus YHR079C, strain IRE1, hits give low values
[28] = locus YHR082C, strain KSP1, hits give low values
[29] = locus YHR205W, strain SCH9, hits give low values
[30] = locus YIL147C, strain SLN1, hits give low values
[31] = locus YJL095W, strain BCK1, hits give low values
[32] = locus YJL128C, strain PBS2, hits give low values
[33] = locus YJL157C, strain FAR1, hits give low values
[34] = locus YJR016C, strain ILV3, hits give low values
[35] = locus YJR066W, strain TOR1 (second series), hits give low values
[36] = locus YJR066W, strain TOR1, hits give low values
[37] = locus YKL048C, strain ELM1, hits give low values
[38] = locus YKL067W, strain YNK1, hits give low values
[39] = locus YKL101W, strain HSL1, hits give low values
[40] = locus YKL193C, strain SDS22, hits give low values
[41] = locus YKL203C, strain TOR2, hits give low values
[42] = locus YLR113W, strain HOG1, hits give low values
[43] = locus YLR133W, strain CKI1, hits give low values
[44] = locus YLR403W, strain SFP1, hits give low values
[45] = locus YML070W, strain DAK1, hits give low values
[46] = locus YMR001C, strain CDC5, hits give low values
[47] = locus YMR205C, strain PFK2 (second series), hits give low values
[48] = locus YMR277W, strain FCP1, hits give low values
[49] = locus YNL006W, strain LST8, hits give low values
[50] = locus YNL020C, strain ARK1, hits give low values
[51] = locus YNL161W, strain CBK1, hits give low values
[52] = locus YNL183C, strain NPR1, hits give low values
[53] = locus YNL207W, strain RIO2, hits give low values
[54] = locus YNL222W, strain SSU72, hits give low values
[55] = locus YNL307C, strain MCK1 (second series), hits give low values
[56] = locus YOL078W, strain AVO1, hits give low values
[57] = locus YOL136C, strain PFK27, hits give low values
[58] = locus YOR061W, strain CKA2, hits give low values
[59] = locus YOR119C, strain RIO1, hits give low values
[60] = locus YOR231W, strain MKK1, hits give low values
[61] = locus YOR329C, strain SCD5, hits give low values
[62] = locus YPL031C, strain PHO85, hits give low values
[63] = locus YPL153C, strain RAD53, hits give low values
[64] = locus YPL204W, strain HRR25, hits give low values
[65] = locus YPL209C, strain IPL1, hits give low values
[66] = locus YPL256C, strain CLN2, hits give low values
[67] = locus YPR025C, strain CCL1, hits give low values
[68] = locus YPR106W, strain ISR1, hits give low values
[69] = locus YPR111W, strain DBF20, hits give low values
[70] = strain NNK1, hits give low values
[71] = strain TSCII, hits give low values

CCOC(=O)C(NC(C)=O)(Nc1ccc(F)c(Cl)c1)C(F)(F)F (stereo not given)
normalized growth [1]: 0.992
normalized growth [2]: 0.995
normalized growth [3]: 0.983
normalized growth [4]: 0.997
normalized growth [5]: 0.991
normalized growth [6]: 0.992
normalized growth [7]: 0.995
normalized growth [8]: 0.982
normalized growth [9]: 0.997
normalized growth [10]: 0.991
normalized growth [11]: 1.01
normalized growth [12]: 0.99
normalized growth [13]: 0.997
normalized growth [14]: 0.985
normalized growth [15]: 1
normalized growth [16]: 0.933
normalized growth [17]: 0.994
normalized growth [18]: 0.991
normalized growth [19]: 0.994
normalized growth [20]: 0.992
normalized growth [21]: 0.973
normalized growth [22]: 0.979
normalized growth [23]: 0.988
normalized growth [24]: 1.14
normalized growth [25]: 0.97
normalized growth [26]: 1.19 [resistant] (active)
normalized growth [27]: 1.15
normalized growth [28]: 1.14
normalized growth [29]: 1.01
normalized growth [30]: 0.99
normalized growth [31]: 1.14
normalized growth [32]: 0.963
normalized growth [33]: 1.01
normalized growth [34]: 0.998
normalized growth [35]: 0.997
normalized growth [36]: 1.18
normalized growth [37]: 0.998
normalized growth [38]: 1
normalized growth [39]: 1.01
normalized growth [40]: 0.979
normalized growth [41]: 1.07
normalized growth [42]: 1.11
normalized growth [43]: 1.01
normalized growth [44]: 1.01
normalized growth [45]: 0.997
normalized growth [46]: 0.984
normalized growth [47]: 0.992
normalized growth [48]: 0.988
normalized growth [49]: 0.988
normalized growth [50]: 1.01
normalized growth [51]: 0.986
normalized growth [52]: 1.16
normalized growth [53]: 1
normalized growth [54]: 0.989
normalized growth [55]: 1.01
normalized growth [56]: 0.981
normalized growth [57]: 0.999
normalized growth [58]: 1
normalized growth [59]: 1
normalized growth [60]: 1.11
normalized growth [61]: 0.991
normalized growth [62]: 1
normalized growth [63]: 0.993
normalized growth [64]: 0.996
normalized growth [65]: 0.988
normalized growth [66]: 1.12
normalized growth [67]: 0.986
normalized growth [68]: 0.99
normalized growth [69]: 0.997
normalized growth [70]: 1.01
normalized growth [71]: 0.986

CCOC(=O)C(O)(c1ccc(NC(=O)Nc2ccc(Cl)cc2)cc1)C(F)(F)F (stereo not given)
normalized growth [1]: 0.993
normalized growth [2]: 0.985
normalized growth [3]: 0.997
normalized growth [4]: 0.985
normalized growth [5]: 0.99
normalized growth [6]: 0.989
normalized growth [7]: 0.987
normalized growth [8]: 0.982
normalized growth [9]: 0.986
normalized growth [10]: 0.993
normalized growth [11]: 1.03
normalized growth [12]: 0.984
normalized growth [13]: 0.986
normalized growth [14]: 0.993
normalized growth [15]: 1.01
normalized growth [16]: 1.01
normalized growth [17]: 1
normalized growth [18]: 0.997
normalized growth [19]: 0.99
normalized growth [20]: 0.988
normalized growth [21]: 0.988
normalized growth [22]: 0.992
normalized growth [23]: 0.999
normalized growth [24]: 0.991
normalized growth [25]: 0.924
normalized growth [26]: 1.06
normalized growth [27]: 1.04
normalized growth [28]: 1.05
normalized growth [29]: 0.935
normalized growth [30]: 0.981
normalized growth [31]: 0.915
normalized growth [32]: 0.956
normalized growth [33]: 1
normalized growth [34]: 0.994
normalized growth [35]: 0.977
normalized growth [36]: 1.03
normalized growth [37]: 1.01
normalized growth [38]: 0.994
normalized growth [39]: 0.975
normalized growth [40]: 0.987
normalized growth [41]: 1.04
normalized growth [42]: 0.963
normalized growth [43]: 1.01
normalized growth [44]: 0.973
normalized growth [45]: 0.992
normalized growth [46]: 0.983
normalized growth [47]: 0.991
normalized growth [48]: 0.999
normalized growth [49]: 1.01
normalized growth [50]: 1
normalized growth [51]: 0.998
normalized growth [52]: 1.01
normalized growth [53]: 0.983
normalized growth [54]: 0.979
normalized growth [55]: 0.924
normalized growth [56]: 0.982
normalized growth [57]: 0.992
normalized growth [58]: 1
normalized growth [59]: 1.08
normalized growth [60]: 0.986
normalized growth [61]: 0.992
normalized growth [62]: 0.987
normalized growth [63]: 1.03
normalized growth [64]: 1
normalized growth [65]: 0.996
normalized growth [66]: 1.11
normalized growth [67]: 0.99
normalized growth [68]: 0.992
normalized growth [69]: 0.986
normalized growth [70]: 0.998
normalized growth [71]: 0.993

CCOC(=N)c1ccc(F)c(Cl)c1
normalized growth (locus YAL013W, strain DEP1, hits give low values): 1.01
normalized growth (locus YBR229C, strain ROT2, hits give low values): 0.995
normalized growth [8]: 0.992
normalized growth (locus YDL134C, strain PPH21, hits give low values): 1.02
normalized growth (locus YDR150W, strain NUM1, hits give low values): 1.01
normalized growth (locus YEL061C, strain CIN8, hits give low values): 1.01
normalized growth (locus YGR078C, strain PAC10, hits give low values): 1.02
normalized growth (locus YGR229C, strain SMI1, hits give low values): 1.02
normalized growth [26]: 1.02
normalized growth (locus YHR087W, strain rtc3, hits give low values): 0.995
normalized growth (locus YJR043C, strain POL32, hits give low values): 1.02
normalized growth (locus YJR075W, strain HOC1, hits give low values): 1.01
normalized growth (locus YLR039C, strain RIC1, hits give low values): 1.07
normalized growth (locus YLR058C, strain SHM2 (second series), hits give low values): 1.01
normalized growth (locus YLR085C, strain ARP6, hits give low values): 1.02
normalized growth (locus YLR262C, strain YPT6, hits give low values): 1.06
normalized growth (locus YML094W, strain GIM5, hits give low values): 0.981
normalized growth (locus YMR219W, strain ESC1, hits give low values): 1.02
normalized growth (locus YMR263W, strain SAP30, hits give low values): 1.06
normalized growth (locus YMR307W, strain GAS1, hits give low values): 1.07
normalized growth (locus YNL153C, strain GIM3, hits give low values): 0.999
normalized growth (locus YNL298W, strain CLA4 (second series), hits give low values): 1.06
normalized growth (locus YNL322C, strain KRE1, hits give low values): 1.01
normalized growth (locus YNR030W, strain Alg12, hits give low values): 1.01
normalized growth (locus YOL006C, strain TOP1, hits give low values): 1.06
normalized growth (locus YPL055C, strain LGE1, hits give low values): 1.02
normalized growth (locus YPL241C, strain CIN2, hits give low values): 0.923
normalized growth (locus YPR135W, strain CTF4, hits give low values): 1.05
